# Measured values: PubChem BioAssay (NCATS)
# Records with an inconclusive call do not appear. A number with no mark means an inactive call. Calls come from the whole dose curve; as a rule, active = well fitted inhibition curve with a large enough effect; inconclusive = small, poorly fitted or top-dose-only effect; inactive = flat fitted curve, though single readings scatter.
# Target: Aldehyde dehydrogenase, mitochondrial (Homo sapiens) (UniProt P05091)
# Assay: qHTS for Inhibitors of the Aldehyde Dehydrogenase Family (ALDH2) Primary screen (AID 2061308);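 note: plate controls were vehicle for no effect and reference inhibitor for full effect; nearly all actives have a fitted effect of over 55% in size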
# Conditions: ALDH2 enzyme inhibition qHTS, 1536-well; series mostly up to 56 µM; activity change, negative = inhibition: at the top concentration
row,SMILES,"activity change, negative = inhibition"
1,C/C=C(\C)C(=O)O[C@@H]1[C@@H](C)[C@]2(O)C3C=C(C)C(=O)[C@@]3(O)CC(CO)=C[C@H]2C2C(C)(C)[C@@]21OC(=O)C(C)CC (stereo partly drawn),1.01% [at 28 µM]
2,C[n+]1cc(P(=S)(c2ccccc2)c2ccccc2)n2ccccc21,-0.874%
3,Fc1cc(F)c2c(c1)C1C=CCC1C(c1cccnc1)N2 (stereo not drawn),-10.2%
4,CC(C)C(=O)O[C@H]1[C@@H]2[C@H](C)C(=O)O[C@@H]2C[C@@H](C)[C@@H]2C=CC(=O)[C@]21C,1.88%
5,CC(C)=CCC[C@]1(C)C=Cc2c(O)c3c(c(CC=C(C)C)c2O1)O[C@]12C(=C[C@@H]4CC1C(C)(C)O[C@@]2(C/C=C(/C)C(=O)O)C4=O)C3=O,0.174%
6,CC[C@H]1C2CC3[C@@H]4N(C)c5ccccc5[C@]45C[C@@H]([C@H]2[C@H]5O)N3[C@H]1O,16.7%
7,COC(=O)c1nc(-c2cccc3ccccc23)oc1OC,-23%
8,S=P(c1ccccc1)(c1ccccc1)c1c[nH]c2ccccc12,-13%
9,C=C(CO)C(=O)O[C@H]1C/C(C)=C/CC/C(CO)=C/[C@H]2OC(=O)C(=C)[C@H]12,1.45%
10,C[C@]12CC[C@H](O)C[C@H]1CC[C@@H]1[C@@H]2[C@H](O)C[C@]2(C)[C@@H](c3ccc(=O)oc3)CC[C@]12O,-5.87%
11,Cc1cc(-c2nnc3n2CCCCC3)c(C)n1-c1ccc(C(C)(C)C)cc1,-0.886%
12,Oc1cccc2cc(N3CCNCC3)cnc12,-0.0406%
13,C/C=C(/C)C(=O)O[C@H]1[C@@H]2[C@H](C)C(=O)O[C@@H]2C[C@@H](C)[C@@H]2C=CC(=O)[C@]21C,1.95%
